Data published in PubChem BioAssay (NCATS).
Results filed as inconclusive are left out. A call without a number means that no potency is given here. Calls of active or inactive are those of the source. Calls follow the shape of the dose curve; as a rule, active = well fitted cell-killing curve with a large enough effect; inconclusive = small, poorly fitted or top-dose-only effect, or effect the other way; inactive = no such curve, though single readings can be large or run the other way.

How the values were obtained:
[1] = Quantitative High-Throughput drug screen in 47 multiple myeloma cell lines against the NCATS MIPE library collection: INA6_PLB cell viability assay (AID 1918965; also: nearly all actives have a fitted effect of over 55% in size); conditions: INA6 myeloma viability, CellTiter-Glo ATP luminescence, 48 h; series mostly up to 45.8 µM
Summary of the method: (§1)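 Approved and investigational drugs from MIPE 4.0 were added by pin tool to 500 cells per well. After 48 hours at 37C, ATP-based CellTiter-Glo luminescence indicated remaining viability.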

[2] = Quantitative High-Throughput drug screen in 47 multiple myeloma cell lines against the NCATS MIPE library collection: JJN3_DSMZ cell viability assay (AID 1918966; also: nearly all actives have a fitted effect of over 50% in size); conditions: JJN3 myeloma cells viability, CellTiter-Glo ATP, 48 h; series mostly up to 45.8 µM
Summary of the method: (§2)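 Viability readout: CellTiter-Glo luminescence following 5 min room-temperature incubation with reagent. Prior exposure: 48 h, 37C, humidified 5% CO2, 500 cells per well.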

[3] = Quantitative High-Throughput drug screen in 47 multiple myeloma cell lines against the NCATS MIPE library collection: Karpas25_ECACC cell viability assay (AID 1918968; also: nearly all actives have a fitted effect of over 35% in size); conditions: Karpas25 myeloma viability, CellTiter-Glo ATP, 48 h; series mostly up to 45.8 µM
Source text: (§3) PI: Beverly A. Mock Ph.D.
(§4) Laboratory of Cancer Biology and Genetics,
(§5) Center for Cancer Research, National Cancer Institute,
(§6) National Institute of Health, Bethesda, Maryland
(§7) Drug resistance and disease progression are common in multiple myeloma (MM) patients, underscoring the need for new therapeutic combinations. […] We hypothesized that effective combinations would reduce MYC expression and enhance p16 activity. […] These preclinical data identify potentially useful drug combinations for evaluation in drug-resistant MM and reveal potential mechanisms of combined drug sensitivity.
(§8) Described herein is the primary MIPE qHTS used to cherrypick compounds. Validated compounds were then further tested for potential synergistic activiy.
(§9) [1] Peat TJ, Gaikwad SM, Dubois W, Gyabaah-Kessie N, Zhang S, Gorjifard S, Phyo Z, Andres M, Hughitt VK, Simpson RM, Miller MA, Girvin AT, Taylor A, Williams D, D'Antonio N, Zhang Y, Rajagopalan A, Flietner E, Wilson K, Zhang X, Shinn P, Klumpp-Thomas C, McKnight C, Itkin Z, Chen L, Kazandijian D, Zhang J, Michalowski AM, Simmons JK, Keats J, Thomas CJ, Mock BA. Drug combinations identified by high-throughput screening promote cell cycle transition and upregulate Smad pathways in myeloma. Cancer Lett. 2023 Aug 1;568:216284. doi: 10.1016/j.canlet.2023.216284. Epub 2023 Jun 24. PMID: 37356470; PMCID: PMC10408729.
(§10) SEQUENCE No. (e.g., 1, 2, 3, etc.); […] (e.g., Cells, Incubation, Reagent, etc.); VALUE and DESCRIPTION.
(§11) 1; Cells; 5 uL; white, solid bottom 1536-well Greiner assay plate.
(§12) 2; Compounds; 23 nL; Kalypsis pin tool (Wako USA) equipped with a 1536-well pin head to transfer to the assay plates.
(§13) 3; Incubation; 48 hours; 37C incubation.
(§14) 4; Reagent;5uL; CellTiter Glo (Promega).
(§15) 5; Detector; 425V; Luminescence; Viewlux PerkinElmer.
(§16) NOTES (numbers refer to Sequence numbers above)
(§17) 1. The cell-based screening methods employed in this study were like those previously published. Briefly, the corresponding myeloma cell lines were screened in 1,536-well plates with 500 cells, 5-uL per well for inhibition of cell viability (assessed by measuring ATP levels with CellTiterGlo).
(§18) 2. NCATS MIPE 4.0 library of approved and investigational drugs were added using the Kalypsis pin tool. Wells treated with DMSO only for 100% viability and media only wells for 0% viability were used as controls.
(§19) 3. The assay plates were covered and incubated for 48 hours in a 37C, 5% CO2 incubator with controlled humidity.
(§20) 4. After 48 hours, CellTilter-GloTM luminescent substrate mix (Promega) reagent was added to the assay plate and plates we incubated for 5 min at room temperature.
(§21) 5. Signal was measured as median relative luminescence units on a ViewLux (PerkinElmer) multiplate reader.
(§22) [1] Heske CM, Davis MI, Baumgart JT, Wilson K, Gormally MV, Chen L, Zhang X, Ceribelli M, Duveau DY, Guha R, Ferrer M, Arnaldez FI, Ji J, Tran HL, Zhang Y, Mendoza A, Helman LJ, Thomas CJ. Matrix Screen Identifies Synergistic Combination of PARP Inhibitors and Nicotinamide Phosphoribosyltransferase (NAMPT) Inhibitors in Ewing Sarcoma. Clin Cancer Res. 2017 Dec 1;23(23):7301-7311. doi: 10.1158/1078-0432.CCR-17-1121. Epub 2017 Sep 12. PMID: 28899971; PMCID: PMC6636827.

[4] = Quantitative High-Throughput drug screen in 47 multiple myeloma cell lines against the NCATS MIPE library collection: KMS27_JCRB cell viability assay (AID 1918970); conditions: KMS27 myeloma cells, CellTiter-Glo ATP viability, 48 h; series mostly up to 45.8 µM; also: nearly all actives have a fitted effect of over 30% in size
Source text: as §3, §4, §5, §6, §7, §8
as §9, with “Cancer Lett. 2023 Aug 1;568:216284. doi: 10.1016/j.canlet.2023.216284.” left out
as §10, §11, §12, §13, §14, §15, §16, §17, §18, §19, §20, §21, §22

[5] = Quantitative High-Throughput drug screen in 47 multiple myeloma cell lines against the NCATS MIPE library collection: KMS12PE_JCRB cell viability assay (AID 1918972); conditions: KMS12PE myeloma viability, CellTiter-Glo ATP, 48 h; series mostly up to 45.8 µM; also: nearly all actives have a fitted effect of over 30% in size
Summary of the method: as §1

[6] = Quantitative High-Throughput drug screen in 47 multiple myeloma cell lines against the NCATS MIPE library collection: KMS26_JCRB cell viability assay (AID 1918975); conditions: KMS26 myeloma cells viability, CellTiter-Glo ATP, 48 h; series mostly up to 45.8 µM; also: nearly all actives have a fitted effect of over 45% in size
Summary of the method: (§23)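 Steps: seed 500 cells per well; pin-transfer MIPE 4.0 library; incubate 48 h at 37C, 5% CO2, humidified; add CellTiter-Glo, 5 min room temperature; read luminescence.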

[7] = Quantitative High-Throughput drug screen in 47 multiple myeloma cell lines against the NCATS MIPE library collection: H1112_PLB cell viability assay (AID 1918967; also: nearly all actives have a fitted effect of over 30% in size); conditions: H1112 myeloma cells viability, ATP luminescence, 48 h; series mostly up to 45.8 µM
Summary of the method: as §2

[8] = Quantitative High-Throughput drug screen in 47 multiple myeloma cell lines against the NCATS MIPE library collection: KMS20_JCRB cell viability assay (AID 1918973); conditions: CellTiter-Glo ATP, 48 h; series mostly up to 45.8 µM; also: nearly all actives have a fitted effect of over 45% in size
Summary of the method: as §2

[9] = Quantitative High-Throughput drug screen in 47 multiple myeloma cell lines against the NCATS MIPE library collection: KMS21BM_JCRB cell viability assay (AID 1918974); conditions: ATP luminescence, 48 h; series mostly up to 45.8 µM
Source text: as §3, §4, §5, §6, §7, §8, §9, §10, §11, §12, §13, §14, §15, §16, §17, §18, §19, §20, §21, §22

[10] = Quantitative High-Throughput drug screen in 47 multiple myeloma cell lines against the NCATS MIPE library collection: KMS12BM_JCRB cell viability assay (AID 1918971); conditions: KMS12BM myeloma viability, CellTiter-Glo ATP, 48 h; series mostly up to 45.8 µM; also: nearly all actives have a fitted effect of over 35% in size
Summary of the method: as §23
Potency is read from the fitted curve at half-maximal effect.

Row | SMILES | Potency [1] | Potency [2] | Potency [3] | Potency [4] | Potency [5] | Potency [6] | Potency [7] | Potency [8] | Potency [9] | Potency [10]
1 | CC(NC(C)(C)C)C(=O)c1cccc(Cl)c1 (centres undefined) | inactive | inactive | 3.72 µM (active) | inactive | inactive | inactive | – | – | – | –
2 | COc1cc(OC)c(OC)cc1C=O | inactive | – | inactive | 0.0047 µM (active) | inactive | inactive | inactive | inactive | inactive | –
3 | C[C@](O)(CS(=O)(=O)c1ccc(F)cc1)C(=O)Nc1ccc(C#N)c(C(F)(F)F)c1 | 1.18 µM (active) | 4.69 µM (active) | 0.418 µM (active) | inactive | – | 4.69 µM (active) | 0.662 µM (active) | 0.833 µM (active) | 6.62 µM (active) | 26.4 µM (active)
4 | CCC1(c2ccc(N)cc2)CCC(=O)NC1=O (centres undefined) | inactive | – | inactive | inactive | inactive | inactive | inactive | – | – | –
5 | CC(C)C[C@H](CN)CC(=O)O | inactive | – | inactive | inactive | inactive | inactive | inactive | – | – | 9.35 µM (active)
6 | C[C@]12CC[C@@H]3c4ccc(OC(=O)N(CCCl)CCCl)cc4CC[C@H]3[C@@H]1CC[C@@H]2OP(=O)(O)O | – | inactive | inactive | inactive | – | – | inactive | – | inactive | inactive
7 | C[C@]12CC[C@H]3[C@@H](CC[C@@]45O[C@H]4C(O)=C(C#N)C[C@]35C)[C@H]1CC[C@H]2O | – | 18.7 µM (active) | inactive | – | – | – | – | inactive | – | inactive
8 | CC(C)c1cccc(C(C)C)c1O | inactive | – | inactive | – | – | – | inactive | inactive | – | –
9 | O=C(O)CCCc1ccc(N(CCCl)CCCl)cc1 | 18.7 µM (active) | – | – | – | inactive | – | inactive | – | inactive | –
10 | CN1C(=O)CCS(=O)(=O)C1c1ccc(Cl)cc1 (centres undefined) | inactive | inactive | – | inactive | inactive | inactive | 16.6 µM (active) | inactive | – | inactive
11 | C[C@]12CCC(=O)C=C1CC[C@@H]1[C@H]3CC[C@](C)(O)[C@@]3(C)CC[C@@H]12 | – | – | – | – | 15.2 µM (active) | – | inactive | – | – | 34 µM (active)
12 | O=P1(N(CCCl)CCCl)NCCCO1 (centres undefined) | – | – | – | 20.9 µM (active) | 8.33 µM (active) | – | inactive | – | 14.8 µM (active) | –
13 | CN1C(=O)COc2c(C(=O)NC3CN4CCC3CC4)cc(Cl)cc21 (centres undefined) | – | – | inactive | – | inactive | inactive | inactive | – | – | inactive
